Results as given in PubChem BioAssay AID493131 (Broad Institute, 2011).
The campaign covered roughly 340,000 compounds. About 3,300 (0.97%) were called active. The sample holds actives, similar compounds and a random draw of the others, so the mix is not that of the screen. Unmarked numbers belong to inactive results.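 Rule for the calls: active = mean activation above about 17%, with every replicate also reaching it (limit read from the data, passing the limit was not always enough); inconclusive = only one of the two conditions met; inactive = the rest.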

Molecular target: Protein FosB (Mus musculus) (UniProt P13346)
Sequence (P13346 whole entry, looked up): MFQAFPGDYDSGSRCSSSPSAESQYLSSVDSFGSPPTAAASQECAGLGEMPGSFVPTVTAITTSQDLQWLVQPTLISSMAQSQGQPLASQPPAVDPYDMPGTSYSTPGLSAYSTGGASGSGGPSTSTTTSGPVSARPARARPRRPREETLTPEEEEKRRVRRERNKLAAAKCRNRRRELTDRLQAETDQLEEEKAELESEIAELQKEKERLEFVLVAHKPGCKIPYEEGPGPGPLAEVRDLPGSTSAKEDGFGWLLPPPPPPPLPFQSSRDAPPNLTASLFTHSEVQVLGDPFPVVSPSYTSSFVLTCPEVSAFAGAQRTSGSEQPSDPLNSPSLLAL
Test: enhancers of mouse delta FosB DNA binding – biochemical, fluorescence polarization, TAMRA-CDK5 oligo, single point, primary screen (AID 493131);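 note: fluorescence polarization rise as delta FosB binds a TAMRA Cdk5 AP-1 oligo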
Details: purified delta FosB, at 25 µM, stronger effect = higher value, percent of positive-control signal above neutral wells

SMILES | activation
S=C(NCc1ccc2c(c1)OCO2)NCc1ccco1 | -2.47%
COc1ccc(C)cc1NC(=O)CN(C)S(=O)(=O)c1ccc2c(c1)n(C)c(=O)c(=O)n2C | -14%
Cc1ccc(S(=O)(=O)NCc2ccc(C(=O)NC3CCC(C)CC3)cc2)cc1 (stereo not given) | 1.88%
O=C(CN1CCN(S(=O)(=O)c2ccc(Cl)s2)CC1)N1CCCCC1 | -6.89%
COc1ccc(S(=O)(=O)N2CCN(C(C)C(=O)Nc3ccc(C(C)C)cc3)CC2)cc1 (stereo not given) | -3.44%
O=C(O)C1CCN(S(=O)(=O)N2CCOCC2)CC1 | 1.05%
CC(C)NS(=O)(=O)c1ccc(OCC(=O)Nc2ccc3c(c2)OCCO3)cc1 | -10.5%
Cc1cccc(-n2nc3c(c2NC(=O)c2cc4ccccc4o2)CS(=O)(=O)C3)c1 | -22.1%
O=C(Nc1ccc(C(=O)NCc2ccccc2Cl)cc1)C1=CSCCO1 | -4.85%
COc1cc(C)ccc1OCC(=O)OCC(=O)c1ccc[nH]1 | 6.43%
CCOc1ccc(Cn2nnc(C(=O)Nc3ccc(OC)cc3OC)c2N)cc1 | 7.56%
COc1cccc(/C=N/NC(=O)CNC(=O)c2ccc(S(=O)(=O)N3CCOCC3)cc2)c1OC | 1.33%
O=C(NCC1CCCCC1)NCC1CCCCC1 | -3.89%
CS(=O)(=O)N(CC(=O)N1CCCC1)Cc1ccccc1 | -9%
Oc1c(C(c2ccco2)N2CCC3(CC2)OCCO3)sc2ncnn12 (stereo not given) | -7.56%
COc1ccc(OC)c(NC(=O)Cn2c(=O)oc3ccccc32)c1 | -3.42%
CN(Cc1cccs1)C(=O)Cc1c[nH]c2ccccc12 | 0.954%
O=C(Nc1ccccc1)c1ccc(NC(=O)c2cccs2)cc1 | 19% (active)
CCOC(=O)N1CCN(S(=O)(=O)c2ccc(-n3cnnn3)cc2)CC1 | -6.35%
COc1ccc(-n2c(SCC(=O)Nc3sc4c(c3C#N)CCCC4)nnc2-c2ccc(O)cc2)cc1 | 23.1% (active)
O=C(CN1CCN(c2ccc(Cl)cc2)CC1)c1ccccc1 | 1.64%
COC(=O)c1sc2ncccc2c1OCc1ccc(Cl)cc1Cl | 17% (active)
NC(=O)c1cc(-c2cccnc2)nc2ccc(Br)cc12 | 0.097%

SMILES | activation
Cc1cccc(C(=O)Nc2ccccc2-c2nnn(CC(=O)Nc3ccc4c(c3)OCCO4)n2)c1 | 20.1% (active)
CCCc1cc(=O)[nH]c(SCC(=O)Nc2sc3c(c2C#N)CCCC3)n1 | -10.9%
CNc1nc(Nc2ccc(C)c(Cl)c2)nc(N)c1[N+](=O)[O-] | 60.7% (active)
COc1ccc(S(=O)(=O)N(C)CC(=O)Nc2ccc3c(c2)OCCO3)cc1OC | -3.7%
CC(=O)Nc1ccc(S(=O)(=O)N2CCSCC2)cc1 | -10.4%
O=C(c1ccc(NS(=O)(=O)c2ccc3[nH]c(=O)[nH]c3c2)cc1)N1CCCCC1 | -5.69%
Cc1ccc2c(c1)C1CN(C)CCC1N2S(=O)(=O)c1ccc(Oc2ccc([N+](=O)[O-])cc2)cc1 (stereo not given) | 60.9% (active)
O=C(NCc1ccc2c(c1)OCO2)c1c(-c2ccsc2)sc2ccccc12 | -2.79%
Cc1nonc1NC(=O)CSc1nc2ccccc2cc1C#N | 5.77%
COc1ccc2c(CC(=O)Nc3nnc(C4CC4)s3)coc2c1 | -0.902%
COc1ccc(C(=O)N(C)Cc2ccc(OC)c(OC)c2OC)cc1S(=O)(=O)N1CCOCC1 | -8.82%
Cc1ccc(C)c(N2CCN(S(=O)(=O)c3ccc4c(c3)oc(=O)n4C)CC2)c1 | -5.87%
CCCCN(C(=O)c1ccc(OC(F)(F)F)cc1)c1c(N)n(CCC)c(=O)[nH]c1=O | -2.28%
CC12CN(Cc3ccccc3)CC(C)(CN(Cc3ccccc3)C1)C2=NO | -1.53%
Cc1nc2cc(NC(=O)CSc3nc4c(C)cccc4cc3C#N)ccc2s1 | 61.2% (active)
CCc1nc2oc3ccccc3c(=O)c2c(=O)n1Cc1ccc(OC)cc1 | -18.5%
CC(C(=O)O)N1C(=O)c2cccc3cccc1c23 (stereo not given) | 2.8%
COc1ccc(N2CCN(C(=O)[C@@H](NC(=O)c3cc(OC)cc(OC)c3)C(C)C)CC2)cc1 | -9.58%
C[C@@H]1O[C@@H](OC[C@H]2O[C@@H](Oc3c(-c4ccc(O)cc4)oc4cc(O)cc(O)c4c3=O)[C@H](O)[C@@H](O)[C@@H]2O)[C@H](O)[C@H](O)[C@H]1O | -1.58%
O=C(NCCc1ccccn1)c1cc(-c2ccc(Cl)cc2)nc2ccccc12 | -16.7%
Cc1ccccc1-c1nc(CS(=O)(=O)CC(=O)N2CCc3ccccc3C2)c(C)o1 | -5.6%
Cc1ccc(-c2cc(C(=O)N/N=C/C=C/c3ccccc3)n[nH]2)o1 | 23.5% (active)
Cc1onc(-c2ccccc2Cl)c1C(=O)N(Cc1ccc(N(C)C)cc1)C(C)C | -12.7%

SMILES | activation
Cc1ccccc1CC1(CO)CCCN(Cc2ccc3c(c2)OCCO3)C1 (stereo not given) | -8.09%
Cc1nn(C)cc1S(=O)(=O)N1CCN(c2ccc(F)cc2)CC1 | -3.96%
COc1ccc(-c2cc(=O)oc3cc(OC(C)C(=O)Nc4ccc(CN5CCOCC5)cc4)ccc23)cc1 (stereo not given) | 28.5% (active)
CCSc1ccccc1C(=O)Nc1ccc2c(c1)OCO2 | 0.935%
CNC(=O)C1CC(=O)N(c2ccc(OCC(=O)Nc3ccccc3C)cc2)C1 (stereo not given) | 5.55%
COC(=O)C(C(=O)Nc1cccc(Cl)c1C)C1CCCC1 (stereo not given) | 0.709%
CCc1ccccc1NC(=O)CN(C)C(=O)c1cc(C2CC2)nn1-c1ccccc1 | -9.06%
CCN(CC)CCCNC(=S)N(CCO)Cc1cc2cc3c(cc2[nH]c1=O)OCO3 | -3.62%
COc1ccc(NC(=O)Cn2nnc(C(=O)NCCc3ccc(OC)c(OC)c3)c2N)cc1 | -1.69%
NC(=O)c1nnsc1-c1ccc(-c2snnc2C(N)=O)cc1 | 12.3%
Cc1sc2nc(CSCC(=O)Nc3c(Cl)cccc3Cl)[nH]c(=O)c2c1C | 32.5% (active)
CCCCNC(=O)C(C)N(CCN(C)C)C(=O)CCCCCN1C(=O)NC(c2ccc(Cl)cc2)C(C(=O)OCc2ccccc2)=C1C (stereo not given) | 18.2% (active)
COc1ccc(OC)c(C(=O)c2ccc(Cl)cc2)c1 | 6.81%
COc1ccc(CCN2C(=O)CC(N3CCC(C(N)=O)CC3)C2=O)cc1OC (stereo not given) | -2.97%
O=C(Nc1cccnc1Cl)c1cc(-c2ccccc2O)on1 | 64.8% (active)
CC1CCC(N2CC(=O)N(Cc3ccc4c(c3)OCO4)C(c3ccc(F)cc3)C2=O)CC1 (stereo not given) | -1.56%
COC(=O)C1=C(O)/C(=C/c2ccc(OCC(=O)Nc3ccccc3)cc2)N=C1C | 13.8%
COc1ccc(Cn2c(=S)[nH]c3cc(C(=O)N4CCCCC4)ccc3c2=O)cc1 | 67.5% (active)
CC(Sc1nncn1C)C(=O)Nc1ccccc1-c1ccccc1 (stereo not given) | -4.45%
Cn1nc(C(C)(C)C)c(NC(=O)c2sccc2Cl)c1C(C)(C)C | -8.28%
N#Cc1c(/N=C/N2CCCC2)oc(-c2ccccc2)c1-c1ccccc1 | -4.67%
CCCOCC(O)CC(CC)C(=O)NNC(=S)Nc1ccccc1 (stereo not given) | -0.789%
COc1ccc(C(CNC(=O)c2ccc(S(=O)(=O)Nc3ccccc3F)cc2)N(C)C)cc1 (stereo not given) | 1.38%

SMILES | activation
CC(=O)Nc1ccc(NC(=O)COc2ccc(-c3ccccc3)cc2)cc1 | 14.5%
O=C1c2cccc3cccc(c23)C(=O)N1CCCCCc1n[nH]c(=S)o1 | -2.23%
CCN1C(=NCCc2cccnc2)N[C@@H](c2ccccc2)C(C(=O)OC)=C1C | -0.917%
Cn1c(=O)c2ccccc2n(CC(=O)Nc2ccc3c(c2)OCCO3)c1=O | 5.57%
CC(=O)Nc1ccc(NC(=O)C(NS(=O)(=O)c2ccc3c(c2)OCCO3)C(C)C)cc1 (stereo not given) | 36.7% (active)
Cc1cc(C)cc(NC(=O)C(OC(=O)c2ccc(O)cc2)c2ccccc2)c1 (stereo not given) | 6.84%
Cc1nnc(NC(=O)Nc2ccc(Cl)c(Cl)c2)s1 | 28.8% (active)
COc1cc(O)c2c(=O)c3c(O)c(O)ccc3oc2c1OC | -1.22%
CCOc1ccccc1-n1c(SCC(=O)NCc2ccco2)nnc1-c1ccncc1 | -2.73%
CCCCOc1ccc(CON(C(C)=O)C(C)=O)cc1Cl | -3.14%
Cc1ccc(C(=O)NNC(=O)c2cc3cc4ccccc4nc3s2)cc1 | 26.4% (active)
N#CC(C#N)=CN=c1ccn(Cc2ccc(Cl)cc2Cl)cc1 | -0.0405%
C#CCOCCOCCOCCNc1nc(N2CCN(C(=O)[C@H](CCCCN)n3cc(CCC(=O)O)nn3)CC2)nc(N2CCN(C(=O)[C@H](CCCCN)n3cc(CC(C)O)nn3)CC2)n1 (stereo not given in full) | 2.6%
O=C(c1ccc(F)cc1)c1cn(Cc2ccc(F)cc2)c2cc3c(cc2c1=O)OCCO3 | -2.37%
Cn1c(=O)oc2cc(S(=O)(=O)N3CCC(C(=O)Nc4ccc(OC(F)(F)F)cc4)CC3)ccc21 | 32.2% (active)
Cc1ccc(-c2cnc(NC(=O)CCC(=O)N(C)Cc3ccccc3)n2C)cc1 | -2.74%
O=C(NC1CCCCC1)n1c(=O)oc2cc(S(=O)(=O)N3CCCCC3)ccc21 | 3.88%
NN=C(NN=Cc1ccccc1)c1ccccc1 | -14.8%
OCCCNC(c1ccccc1)c1ccc(O)cc1 (stereo not given) | -0.537%
CC(C)c1cc(C(=O)N/N=C/C(Br)=C/c2ccccc2)n[nH]1 | -3.49%
COc1ccc(NC(=O)CCC(=O)Nc2nnc(C3CCCCC3)s2)cc1 | 23.2% (active)
